High-throughput results deposited in PubChem by National Center for Advancing Translational Sciences (NCATS).
The list is not random: actives were taken first. Their share in the collection is about 2.8%.
WRN inhibitor = blocks human WRN helicase. WRN helicase unwinding, fluorescent forked duplex, kinetic. 0.46% of 360,000 active. Potency, µM (highest dose often 114 µM), without a hit: at the highest dose activity change, negative = inhibition, actives largely listed as inhibitors; also: potency is read from the fitted curve at half-maximal effect; % is scaled to controls: 0 for no effect and ±100 for the full control effect; nearly all actives have a fitted effect of over 55% in size
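Fluorescence dequenching readout, ex 525 nm/em 598 nm, kinetic mode: forked duplex DNA (100 nM final) with adjacent fluorophore and quencher unwound by WRN (20 nM final) with 2 mM ATP. Compound preincubation 15 min, room temperature.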
Pol eta inh-1 = inhibitors of human DNA polymerase eta | Q9Y253 | recombinant Pol eta, fluorescent DNA replication assay | Potency, µM (highest dose often 114 µM), for the others: at the highest dose activity change, negative = inhibition, actives largely listed as inhibitors | 1.2% of 390,000 active; also: potency is read from the fitted curve at half-maximal effect; % is scaled to controls: 0 for no effect and ±100 for the full control effect
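Pol eta at 10 nM preincubated with compounds 15 min at room temperature; reaction started with fluorescent substrate (50 nM final) and read kinetically at 0 and 10 min.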
Pol kappa inh-1 = DNA polymerase kappa (human) inhibition | Q9UBT6 | purified Pol kappa, fluorescent DNA synthesis assay, 10 min | Potency, µM (series often up to 107 µM), without a hit: at the highest dose activity, negative = inhibition, hits mostly inhibitors | 0.53% of 400,000 active; also: potency is read from the fitted curve at half-maximal effect; % is scaled to controls: 0 for no effect and ±100 for the full control effect
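50 nM final substrate added after 15 min RT preincubation of 10 nM Pol kappa with compound; fluorescence read at 0 and 10 min.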
Pol iota inh = DNA polymerase iota (human) inhibition | 1% of 390,000 active | Potency, µM (highest dose often 115 µM), for inactives: at the highest dose activity, negative = inhibition, hits mostly inhibitors | Pol iota fluorescent replication assay, 10 min; also: potency is read from the fitted curve at half-maximal effect
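Fluorescent replication assay read twice, at 0 min and 10 min after adding 50 nM (final) substrate. Enzyme (10 nM) and compounds were first incubated 15 min at room temperature; enzyme-free buffer wells were negative controls.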
PI5P4K alpha inh = inhibitors of human PI5P4K alpha | P48426 | PI5P4Kalpha enzyme, ADP-Glo luminescence, 60 min; stronger effect = lower value | max response, % | 1.2% of 330,000 active; active = max response of -50% or lower; inconclusive = between -30% and -50%; inactive = -30% or higher; also: value at the top dose of about 77 µM; % is scaled to controls: 0 for no effect and ±100 for the full control effect
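Reactions run in 0.038 M HEPES pH 7.4, 0.28 mM EGTA, 0.1% CHAPS and 5% DMSO, with PI5P4Kalpha, substrate, compound and 5 microM ATP final, one hour at room temperature. Readout is ADP-Glo luminescence.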
POLB inh = blocks human DNA polymerase beta activity | AID 485314 | Potency, µM (top dose mostly 114 µM), for the others: at the top dose activity change, negative = inhibition, actives largely listed as inhibitors | P06746 | 1.3% of 340,000 active | Pol beta primer extension/strand displacement, fluorescence kinetic; also: potency is read from the fitted curve at half-maximal effect; % is scaled to controls: 0 for no effect and ±100 for the full control effect
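Enzyme-only controls used 10 nM Pol beta; buffer lacking enzyme served as negative control. Compound preincubated 15 min, then 50 nM substrate added; 0 and 10 min reads at room temperature.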
BAZ2B inh = confirmation of human BAZ2B bromodomain inhibitors | AlphaScreen BAZ2B / biotin-H3K14Ac peptide displacement | shares compounds with Pol kappa inh-1 | AID 588809 | Potency, µM, actives largely listed as inhibitors | 100% of 25 active; calls by dose curve
AlphaScreen ctr = counter-screen for BAZ2B inhibitors: AlphaScreen signal interference | AlphaScreen biotin-His6 peptide bead counterscreen, signal decrease | Potency, µM (series often up to 57.1 µM), for the others: top-dose activity change, negative = inhibition, most hits filed as inhibitors | AID 588859 | 25 tested, under 10 active | shares compounds with Pol kappa inh-1;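 active = clear concentration-dependent signal drop in the bead assay lacking the target, so a primary-screen artifact; inconclusive = weak, partial or single-dose response; inactive = no response, so a real primary hit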
TbPGK inh = validation of Trypanosoma brucei phosphoglycerate kinase inhibitors | shares compounds with Pol kappa inh-1 | TbPGK coupled GAPDH assay, Kinase-Glo luminescence | Potency, µM (highest dose often 57.5 µM), inactives show at the highest dose activity change, negative = inhibition, usual class: inhibitors | 79% of 500 active | AID 686980; also: potency is read from the fitted curve at half-maximal effect; % is scaled to controls: 0 for no effect and ±100 for the full control effect; nearly all actives have a fitted effect of over 65% in size
Target sequence (P07378 whole entry, looked up): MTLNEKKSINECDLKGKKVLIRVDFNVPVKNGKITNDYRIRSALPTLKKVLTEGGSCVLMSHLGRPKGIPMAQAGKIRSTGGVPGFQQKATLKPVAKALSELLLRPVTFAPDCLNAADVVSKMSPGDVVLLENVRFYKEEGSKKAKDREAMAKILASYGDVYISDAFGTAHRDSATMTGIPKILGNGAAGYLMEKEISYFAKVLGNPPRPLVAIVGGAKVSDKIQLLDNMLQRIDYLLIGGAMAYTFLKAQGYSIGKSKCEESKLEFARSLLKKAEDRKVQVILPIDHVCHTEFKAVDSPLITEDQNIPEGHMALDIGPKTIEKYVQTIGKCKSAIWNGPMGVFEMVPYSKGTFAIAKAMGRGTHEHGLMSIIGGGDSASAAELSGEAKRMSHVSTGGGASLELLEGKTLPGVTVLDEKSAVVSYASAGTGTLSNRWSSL
POLI cherry-pick = Human Pol iota inhibitor confirmatory assay; shares compounds with Pol kappa inh-1; Pol iota primer extension, TAMRA/BHQ fluorescence; Potency, µM, actives largely listed as inhibitors; 77% of 1,500 active; AID 720496; also: potency is read from the fitted curve at half-maximal effect
GALK confirm = confirmation of human galactokinase (GALK) inhibitors; purified GALK, Kinase-Glo ATP depletion luminescence; 70% of 150 active; Potency, µM (doses to about 115 µM), without a hit: at the top dose activity, negative = inhibition, hits mostly inhibitors; AID 2015; shares compounds with Pol eta inh-1
Redox cycling = counter-screen for GALK inhibitors: redox cycling H2O2 generation; shares compounds with Pol eta inh-1; Phenol red-HRP H2O2 redox cycling, absorbance 600 nm; Potency, µM (series often up to 115 µM), for the others: top-dose activity change, negative = H2O2 signal, hits mostly inhibitors; 40% of 150 active
HEK293 viability = HEK-293 cytotoxicity, GALK inhibitor secondary; AID 2547; HEK-293 viability, ATP luminescence (CellTiter-Glo), 24/48 h; Potency, µM (doses to about 46.1 µM), inactives show at the top dose activity change, negative = cytotoxicity, most hits filed as inhibitors; shares compounds with Pol eta inh-1; 10% of 170 active; also: potency is read from the fitted curve at half-maximal effect; % is scaled to controls: 0 for no effect and ±100 for the full control effect
Pol kappa inh-2 = Pol kappa (human) inhibition, cherry-pick confirmation; Potency, µM, usual class: inhibitors; purified Pol-kappa, fluorescent strand-displacement substrate; 76% of 920 active; shares compounds with Pol eta inh-1; also: potency is read from the fitted curve at half-maximal effect
Pol eta inh-2 = Pol eta (human) inhibition, cherry-pick confirmation; shares compounds with Pol eta inh-1; Pol eta primer extension, TAMRA/BHQ fluorescence, 10 min; Potency, µM, most hits filed as inhibitors; 64% of 2,600 active; also: potency is read from the fitted curve at half-maximal effect
Numbers without * were called inactive; ? = inconclusive; . = not tested or not shown; [ ] = another dose, or the depositor's remark. Unless noted, calls follow the shape of the dose curve; as a rule, active = well fitted curve in the direction sought with a large enough effect; inconclusive = small, poorly fitted or top-dose-only effect, or another doubt; inactive = no such curve, though single readings can be large; an effect the other way counts as inactive or inconclusive.

SMILES	WRN inhibitor	Pol eta inh-1	Pol kappa inh-1	Pol iota inh	PI5P4K alpha inh	POLB inh	POLI cherry-pick	Pol eta inh-2	others
O=C(Cc1cc(=O)oc2cc(O)ccc12)NN=Cc1ccc(N(CCCl)CCCl)cc1	?	16µM*	?	?	0	.	?	?
CC(C)C1C(=O)N2CCC[C@H]2[C@]2(O)O[C@](NC(=O)[C@@H]3C=C4c5cccc6[nH]cc(c56)C[C@H]4N(C)C3)(C(C)C)C(=O)N12 (stereo partly drawn)	.	.	-9%[19.4 µM]	.	.	.	.	.
CCOc1cccc(OCC)c2c(C)[n+](CC3CCCO3)c(C)c1-2 (stereo not drawn)	-35%	45µM*	25µM*	?	-15	22µM*	.	.
CC(C)C[C@H]1C(=O)N2CCC[C@H]2[C@]2(O)O[C@](NC(=O)[C@@H]3C=C4c5cccc6[nH]c(Br)c(c56)C[C@H]4N(C)C3)(C(C)C)C(=O)N12	.	.	-3%[60.1 µM]	.	.	.	.	.
Cc1ccc(NC(=O)Cn2c(=O)oc3cc(S(=O)(=O)N4CCCCCC4)ccc32)cc1Cl	.	6%	-15%[60.1 µM]	-14%	.	?	.	.
C/C=C(\C)C(=O)N[C@@H](c1ccccc1)[C@@H](O)C(=O)O[C@H]1C[C@@]2(O)[C@@H](OC(=O)c3ccccc3)C3[C@](C)(C(=O)[C@H](OC(C)=O)C(=C1C)C2(C)C)[C@@H](O)C[C@H]1OC[C@@]31OC(C)=O (stereo partly drawn)	2%	-17%	0%	17%	-3	2%	.	.
C=C1C(=O)OC2CC3(C)OC3CCC(C)=CC(OC(C)=O)C12 (stereo not drawn)	-3%	-14%	-2%	5%	-7	.	.	.
CN(C)c1ccc(/C=C2/C(=O)NC(=O)N(Cc3ccco3)C2=O)cc1	50µM*	6.3µM*	35µM*	16µM*	-58*	?	67*	38*	Pol kappa inh-2=30*
O=C1NC(=O)N(c2ccccc2F)C(=O)/C1=C/c1ccc(Sc2nc3ccccc3[nH]2)o1	22µM*	20µM*	22µM*	?	-86*	22µM*	.	30*	Pol kappa inh-2=27*
CC[n+]1c(-c2ccccc2)c2cc(N)ccc2c2ccc(N)cc21	3µM*	4.5µM*	20µM*	40µM*	5	.	15*	?	Pol kappa inh-2=9.5*
Cc1ccsc1/C=N/NC(=O)c1cccc(S(=O)(=O)Nc2ccccc2Cl)c1	?	-11%	-7%	-3%	-17	-1%	.	.
NC(=O)OCCCc1ccccc1	-2%	-5%	0%	?	2	.	.	.
Cc1ccc(-n2nc(C)c3c2OC(N)=C(C#N)C3c2ccc(F)cc2)cc1 (stereo not drawn)	-5%	-12%	2%	?	.	-22%	.	.
CN1C2CC(=O)CC1C(O)C2 (stereo not drawn)	.	.	12%[60.1 µM]	.	.	.	.	.
Cc1ccc(-n2c(C)cc(/C=C3/C(=O)NC(=O)N(Cc4ccco4)C3=O)c2C)cc1	-13%[11.6 µM]	50µM*	?	20µM*	-13	?	.	?
CC(C)CS(=O)(=O)C1=NN2C(=N)/C(=C\c3ccc(OC(=O)c4ccco4)cc3)C(=O)N=C2S1	?	20µM*	?	14µM*	-84*	45µM*	75*	24*
CCCC[C@@H](C)[C@@H](OC(=O)C[C@@H](CC(=O)O)C(=O)O)[C@H](C[C@@H](C)C[C@H](O)CCCC[C@@H](O)C[C@H](O)[C@H](C)N)OC(=O)C[C@H](CC(=O)O)C(=O)O	.	.	5%[19.4 µM]	.	.	.	.	.
O=C(O)Cc1ccc(-n2cccc2)cc1	40µM*	3.5µM*	45µM*	13µM*	-28	4.5µM*	12*	7.6*	BAZ2B inh=25*;AlphaScreen ctr=?
COc1ccc(NC(=O)CCOc2cc(C)ccc2C)cc1S(=O)(=O)N1CCCCC1	-15%	-29%	-22%	81%	5	.	.	.
CCOC(=O)CCN(SN(C)C(=O)Oc1cccc2c1OC(C)(C)C2)C(C)C	.	.	0%[60.1 µM]	.	.	.	.	.
O=C1NC(=O)N(CCc2ccc(F)cc2)C(=O)/C1=C/c1ccco1	35µM*	20µM*	?	13µM*	-75*	3.2µM*	67*	48*	TbPGK inh=8.2µM*
Clc1c(Cl)c(Cl)c(Cl)c(Cl)c1Cl	.	.	17%[60.1 µM]	.	.	.	.	.
CCn1nc(/C=C/c2ccccc2)nc2c(=O)n(C)c(=O)nc1-2	-1%[11.6 µM]	0.79µM*	1%	-92%	0	-11%	0.75*	0.76*	TbPGK inh=0.52µM*
COC(=O)c1nc(-c2ccc3c(n2)C(=O)C(N)=C(OC)C3=O)c(N)c(-c2ccc(OC)c(OC)c2O)c1C	?	10µM*	?	8.9µM*	-7	?	47*	?	GALK confirm=5.3µM*;Redox cycling=6.7µM*;HEK293 viability=-4%
COc1ccc(/C=C2/C(=O)N(Cc3ccco3)C(=O)N(C(C)C)C2=O)cc1	-33%[11.6 µM]	4.5µM*	20µM*	7.9µM*	?	20µM*	21*	11*	TbPGK inh=?
